Measurements: the supplement of paper PMC13380429

Tested on: Vero E6 infected with SARS-CoV-2
Experiment: inhibition of SARS-CoV-2 cytopathic effect; higher = more antiviral protection, active = above 15
Settings: 48 h

Measured: inhibition of SARS-CoV-2 cytopathic effect

COc1ccnc(C[S+]([O-])c2nc3cc(OC(F)F)ccc3[nH]2)c1OC (stereo not given) [pantoprazole]
inactive: 1 nM -1.17% | 8.33 nM -2.35% | 100 nM -4.09% | 833.33 nM 0.78% | 10000 nM 0.79%

CN(C)C/C=C(/c1ccc(Br)cc1)c1cccnc1 [zimelidine]
inactive: 1 nM 0.58% | 8.33 nM 1.8% | 100 nM 0.96% | 833.33 nM -1% | 10000 nM -1.69%

CC(=O)C1=C(O)C=C2Oc3c(C(C)=O)c(O)c(C)c(O)c3C2(C)C1=O (stereo not drawn) [usniacin-(+)]
inactive: 1 nM 3.22% | 8.33 nM 2.31% | 100 nM 0.43% | 833.33 nM -1.14% | 10000 nM -4.03%

C=C[C@H]1CN2CC[C@H]1C[C@H]2[C@H](O)c1ccnc2ccccc12 [cinchonidine]
inactive: 1 nM -0.165% | 8.33 nM 2.44% | 100 nM 2.67% | 833.33 nM 3.6% | 10000 nM 2.49%

O=C(O)[C@]1(Cc2cccc(Nc3nccs3)n2)CC[C@@H](Oc2cccc(Cl)c2F)CC1
inactive: 1 nM 0.11% | 8.33 nM -0.24% | 100 nM -0.82% | 833.33 nM -6.57% | 10000 nM -5.28%
